Drawing on PubChem BioAssay (NCATS), this text covers Potency and activity change, negative = inhibition for 39 compounds.

Results filed as inconclusive are left out. Where a call stands in place of a potency, no number is given. Values without a mark were called inactive. Active and inactive are the calls of the source. Calls come from the whole dose curve; as a rule, active = well fitted inhibition curve with a large enough effect; inconclusive = small, poorly fitted or top-dose-only effect; inactive = no such curve, though single readings can be large or run the other way.

The test system of the test is Zika virus NS2B-NS3 protease (unlinked complex). The experiment in a line: Primary screen GU Rhodamine qHTS for Zika virus inhibitors: Unlinked NS2B-NS3 protease assay (AID 1347159). Note: nearly all actives have a fitted effect of over 60% in size. The note with it: Recombinant ZIKV NS2B-NS3 protease, Rhodamine110 substrate fluorescence; series mostly up to 107 µM. An outline of the steps:
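A qHTS format was used, with compound concentrations ranging up to 114 microM. Each compound was preincubated with 25 nM NS2B-NS3 protease, and the substrate was then added at 1.5 microM. Curves were fitted with a 4-parameter Hill model.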
As for `CC1C2=CC(=O)OC2(O)CC2C1C(OC(=O)c1ccccc1)C(OC(=O)c1ccccc1)C1(O)C2(C)CCC(O)C1(C)C(=O)O` (centres undefined), the Potency result is “inactive”.

As for `C=C(C)[C@@]1(O)C[C@@]2(C)C(=CC1=O)CC[C@@H](O)[C@@H]2C`, the Potency result was “inactive”.

Take `COC(=O)C1(O)C(OC(C)=O)CCC2C3(CC(c4ccoc4)OC3=O)C(C)=CCC21C(=O)OC` (centres undefined): the Potency result was “inactive”.

On to `COc1ccc(O[C@@H]2O[C@H](CO)[C@@H](O)[C@H](O)[C@H]2O)cc1OC`, for which the Potency entry was “inactive”.

Take `CC1=C2C[C@@]3(C)C(CCC[C@@H]3C)C(O)C2(O)OC1=O` (some centres undefined): the Potency entry was “inactive”.

With `COc1cc(C(CO)CO[C@@H]2O[C@H](CO)[C@@H](O)[C@H](O)[C@H]2O)ccc1O` (some centres undefined), the Potency entry is “inactive”.

`C/C=C/C(=O)OC1/C=C/C(O)C(OC(C)=O)CCC(=O)OC1C` (centres undefined): the Potency result was “inactive”.

`COc1cc(C(CO)C(OC2OC(CO)C(O)C(O)C2O)c2ccc(O)c(OC)c2)ccc1O` (centres undefined): the Potency result is “inactive”.

For `COc1ccc(C2(O)c3ccccc3NC(=O)C2OC)cc1` (centres undefined), the Potency result was “inactive”.

As for `CN1CCc2cc(Cl)c(O)cc2[C@@H](c2cccc3c2OCC3)C1`, the Potency entry is “inactive”.

Take `C[C@@H]1O[C@@H](OC2C(CO)OC(OCC3OC(OC(=O)[C@]45CCC(C)(C)CC4C4=CCC6[C@@]7(C)CC[C@@H](O)[C@](C)(C(=O)O)C7CC[C@@]6(C)[C@]4(C)CC5)C(O)C(O)C3O)C(O)C2O)[C@H](O)[C@H](O)[C@H]1O` (some centres undefined): the Potency result was “inactive”.

On to `O=C(O)Cc1cn([C@@H]2OC[C@@H](O[C@@H]3O[C@H](CO)[C@@H](O)[C@H](O)[C@H]3O)[C@H](O)[C@H]2O[C@@H]2O[C@H](CO)[C@@H](O)[C@H](O)[C@H]2O)c2ccccc12`, for which the Potency entry was “inactive”.

On to `C=C1C(OC(C)=O)CCC2(C)CCC(C(C)(C)O)CC12` (centres undefined), for which the Potency result is “inactive”.

With `CC(C)=CCC[C@](C)(O[C@@H]1O[C@H](CO[C@@H]2O[C@@H](CO)[C@H](O)[C@H]2O[C@@H]2OC[C@@H](O)[C@H](O)[C@H]2O)[C@@H](O)[C@H](O)[C@H]1O)[C@H]1CC[C@]2(C)[C@@H]1[C@H](O)CC1[C@@]3(C)CC[C@H](O[C@@H]4O[C@H](CO)[C@@H](O)[C@H](O)[C@H]4O[C@@H]4O[C@H](CO)[C@@H](O)[C@H](O)[C@H]4O)C(C)(C)C3CC[C@]12C` (some centres undefined), the activity change, negative = inhibition was 0.816% [at 19.1 µM].

With `CC(=O)NC1C(OC2CCC3(C)C(CCC4(C)C3CC=C3C5CC(C)(C)CCC5(C(=O)O)C(O)CC34C)C2(C)C)OC(CO)C(O)C1O` (centres undefined), the Potency entry is “inactive”.

Consider `CC1(C)CC(NC(=O)C(=O)Nc2ccc(Cl)cc2)CC(C)(C)N1`, for which the Potency result was “inactive”.

For `COc1cn(-c2ccc(-n3cccn3)cc2F)nc(-c2ccnn2-c2ccccc2)c1=O`, the Potency entry was “inactive”.

Regarding `O=C(O)c1cc(O[C@@H]2O[C@H](CO)[C@@H](O)[C@H](O)[C@H]2O)ccc1O`, the Potency result is “inactive”.

Take `CCOC(=O)C(CCc1ccccc1)NC(C)C(=O)N1Cc2ccccc2CC1C(=O)O` (centres undefined): the Potency entry was “inactive”.

With `COc1ccc(C(=O)CC(=O)O)c2c1C=CC(C)(C)O2`, the Potency entry was “inactive”.

As for `CCCN1CCC[C@@H](c2cccc(S(C)(=O)=O)c2)C1`, the Potency result is “inactive”.

For the compound `C=CC(C)(CC/C=C(\C)C(=O)OC)OC1OC(COC(=O)CC(C)(O)CC(=O)O)C(O)C(O)C1O` (centres undefined), the Potency entry is “inactive”.

On to `COc1ccc(/C=C/C(=O)O[C@@H]2[C@@H](O)[C@@H](O)[C@H](O[C@H]3[C@@H]4C=CO[C@@H](O[C@@H]5O[C@H](CO)[C@@H](O)[C@H](O)[C@H]5O)[C@@H]4[C@@]4(CO)O[C@@H]34)O[C@H]2C)cc1`, for which the Potency result is “inactive”.

On to `C[C@@H]1O[C@@H](O[C@H]2[C@H](O)[C@@H](O[C@@H]3O[C@H](CO)[C@H](O)[C@H](O)[C@H]3O)[C@H](O[C@H]3CC[C@@]4(C)C(CC[C@]5(C)C4CC=C4[C@@H]6CC(C)(C)CC[C@]6(C(=O)O[C@@H]6O[C@H](CO)[C@@H](O)[C@H](O)[C@H]6O)CC[C@]45C)C3(C)C)O[C@@H]2C(=O)O)[C@H](O)[C@H](O)[C@H]1O` (some centres undefined), for which the Potency entry is “inactive”.

In the case of `C=C[C@H]1[C@H](O[C@@H]2O[C@H](CO)[C@@H](O)[C@H](O)[C@H]2O)OC=C(C(=O)OC)[C@H]1CCO`, the Potency result was “inactive”.

Take `Cc1ccccc1-c1cc(N2CCN(C)CC2)ncc1N(C)C(=O)C(C)(C)c1cc(C(F)(F)F)cc(C(F)(F)F)c1`: the Potency result was “inactive”.

`COc1c2c(c(C)c3c1C(=O)OC3)OC1(C)CC(O)C34OC(OC)(CC(O)C3(C)C1C2)OC4(C)C` (centres undefined): the Potency result is “inactive”.

`CCCO[C@@H]1O[C@H](CO)[C@@H](O)[C@H](O)[C@H]1O[C@@H]1OC[C@@H](O)[C@H](O)[C@H]1O`: the Potency result is “inactive”.

As for `COc1ccc(CC(=O)NCc2ccccc2-c2ccccc2C(=O)NCCc2cccnc2)cc1`, the Potency result is “inactive”.

Consider `O=C(/C=C/c1ccccc1)O[C@@H]1[C@@H](CO)O[C@@](CO)(O[C@H]2O[C@H](CO)[C@@H](O)[C@H](O)[C@H]2O)[C@H]1O`, for which the Potency entry was “inactive”.

`CC1(C)CC2C3=CCC4[C@@]5(C)CC[C@H](OC6OCC(O)C(OC7OC(CO)C(O)C(O)C7O)C6O)C(C)(C)C5CC[C@@]4(C)[C@]3(C)C[C@H](O)[C@@]2(CO)[C@H](OC(=O)c2ccccc2)C1` (some centres undefined): the Potency entry is “inactive”.

As for `CC(C)(O)C(O)C(=O)OCc1ccc(O[C@@H]2O[C@H](CO)[C@@H](O)[C@H](O)[C@H]2O)cc1` (some centres undefined), the Potency entry is “inactive”.

As for `C/C(=C\CCC(C)C1CC(O)C2(C)C3CCC4C(C)(C)C(OC5OCC(O)C(O)C5O)CCC45CC35CC(O)C12C)C(=O)O` (centres undefined), the Potency entry is “inactive”.

Take `C=C1C(OC(C)=O)[C@@]23CCC4[C@](C)(C(=O)O)CCC[C@@]4(C)[C@]2(O)CC[C@H]1C3` (some centres undefined): the Potency result is “inactive”.

With `CC1=CCC(O)C2(C)CCC3C(C)C(=O)OC3C12` (centres undefined), the Potency result was “inactive”.

Take `O=C(NC1Cc2ccccc2N(C[C@@H](O)CO)C1=O)c1cc2cc(Cl)sc2[nH]1` (some centres undefined): the Potency entry is “inactive”.

As to `O=C(CCc1ccccc1)c1c(O)c([C@@H]2O[C@H](CO)[C@@H](O)[C@H](O)[C@H]2O)c(O)c([C@@H]2O[C@H](CO)[C@@H](O)[C@H](O)[C@H]2O)c1O`, the Potency result is “inactive”.

In the case of `C=C(C(=O)O)C1CC(O)C2(C)CCCC(C)(O)C2C1` (centres undefined), the Potency entry is “inactive”.

On to `OC[C@H]1O[C@@H](Oc2cc(O)cc(-c3cc4ccc(O[C@@H]5O[C@H](CO)[C@@H](O)[C@H](O)[C@H]5O)cc4o3)c2)[C@H](O)[C@@H](O)[C@@H]1O`, for which the Potency entry was “inactive”.
